This note sets out measurements from ChEMBL document CHEMBL4888484, “Replenishing the malaria drug discovery pipeline: Screening and hit evaluation of the MMV Hit Generation Library 1 (HGL1) against asexual blood stage Plasmodium falciparum ,using a nano luciferase reporter read-out” (2022).

Molecules are shown by their SMILES. Screen size: about 4,800 compounds; about 410 (8.5%) showed an effect of 50% or more. Many of the other results were omitted from the sample, so strong results are more common in it than they were.

This test concerns Plasmodium falciparum. The experiment in a line: Confirmatory screen in NF54 pLDH assay, in single point, at 2uM, 72h. The test is classed as functional, Erythrocyte. The conditions noted are these: timepoint 72 hour.
For `COC(=O)C1=C(C(=O)OC)SC(=C2C(=S)C(C)(C)N(C(=O)COc3ccc4ccccc4c3)c3ccccc32)S1`, the % Inhibition – broadly, the drop in the measured response relative to a control, in per cent – is on record as 7%.
On to `COc1ccc(Nc2ncc(Cc3ccccc3C)s2)cc1`, for which the “% Inhibition” value was 4%.
As for `O=C(O)c1cc(-c2ccc3c(c2)OCCO3)nc2c(Br)cc(Br)cc12`, the figure is 3%; as for `COC(=O)c1ccc(Nc2nc(C)c3nc(C)n(-c4ccc(C(=O)OC)cc4)c3n2)cc1`, 3%; as for `Cc1ccc(NC(=O)Nc2cc(C)ccc2N2CCCN(Cc3ccc(F)cc3)C2=O)cc1`, 30%.
For the molecule `O=C(C1CN(c2ncc(C(F)(F)F)cc2Cl)C1)N1CCCC1`, the “% Inhibition” value is listed as 11%.
To `Cc1ccc(C(=O)N2CCCC23CCC3)nn1` belongs -9%; to `COc1ccc(NC(=O)CCC(=O)N2CCc3ccccc3C2)cc1`, 6%; to `Cc1nn(C)cc1C(=O)N1CCN(c2nncc3ccccc23)CC1`, -10%.
As to `COc1ccc(S(=O)(=O)N2CCN(S(=O)(=O)c3ccc(OC)cc3)C2)cc1`, the “% Inhibition” value was -2%.
As for `Cc1nn(C)c(NC(=O)Nc2cccc(Cl)c2)c1C1=CCCCC1`, the “% Inhibition” value is reported as -9%.
With `O=C(CCC(=O)Nc1cccnc1)NCc1ccc2c(c1)OCO2`, the “% Inhibition” value is on record as 6%.
To `CCc1nnc2c(S(=O)(=O)Nc3cc(F)cc(F)c3)cccn12` belongs 9%; to `Cc1nn(-c2ccccc2)c2nc(Cc3ccccc3)nc(N3CCCN(C(=O)NC4CCCCC4)CC3)c12`, 8%.
As for `O=C(CC1CCOCC1)NCc1ccccn1`, the “% Inhibition” value worked out at -24%.
`COc1ccc(C)c2sc(N(CCCn3ccnc3)C(=O)Cc3ccc(F)cc3)nc12`: the “% Inhibition” value is on record as 85%.
To `CCc1ccc2ncc(C(=O)c3ccc(Cl)cc3)c(O)c2c1` belongs 1%.
As for `Cc1ccc(OCCNc2cc([C@H]3C[C@H](N)C3)nc(C3CC3)n2)cc1C`, the figure is 25%.
For `CCN1CCN(c2nc3ncn(CC(=O)NCCCc4ccccc4)c(=O)c3s2)CC1`, the “% Inhibition” value is given as -2%.
As for `CNC(=O)[C@@H]1C[C@H](NCc2cc(OC)c(OC)c(OC)c2)CN1CC(c1ccccc1)c1ccccc1`, the figure is 50%; as for `CCOC(=O)c1oc(NC(=O)OC(C)(C)C)nc1C(F)(F)F`, 5%; as for `COc1ccc(-c2cnn3c(-c4ccccn4)ccnc23)cc1OC`, 4%.
As for `NC(=NCCOc1ccc(Br)cc1)N1CCOCC1`, the figure is 8%.
To `Cn1c(=O)c2c(-c3ccc(Cl)cc3)n(-c3cccc4cccc(N)c34)cc2n(C)c1=O` belongs 91%.
`CNCc1cc(OC)c(OC)cc1Cl`: the “% Inhibition” value is listed as 11%.
As for `CCN(C[C@H](C)C#N)C(=O)C(=O)Nc1ccc(F)cc1Cl`, the “% Inhibition” value stood at 13%.
To `Cc1cc(CS(=O)(=O)[C@@H](C)C(=O)NCC(C)C)on1` belongs 12%.
To `Cc1cccc(NC(=O)c2cc(C)nc3c2c(C)nn3-c2ccc(F)cc2)c1` belongs 0%.
To `COc1ccc(-c2c(C(F)(F)F)n[nH]c2-c2ccc(OCc3ccccc3F)cc2O)cc1` belongs 91%.
For `O=C(Nc1ccc(N2CCn3c(nc4ccccc43)C2)cc1)c1ccc(F)cc1`, the “% Inhibition” value came to 14%.
Consider `CCOc1cc(CNCCCn2ccnc2)ccc1OCc1ccccc1`, for which the “% Inhibition” value was 23%.
To `CC(C)(C)C(=O)/C(=N\OC(=O)Nc1ccc(Cl)cc1)n1cncn1` belongs 0%.
As for `CCNC(=O)c1nc(-c2ccncc2)cs1`, the figure is -16%; as for `O=C(NCc1cccc(C(F)(F)F)c1)c1csc(C(=O)NC2CCCC2)n1`, -3%.
Take `Cn1cc(-c2ccc(Cl)cc2)c2ncn(CC(=O)Nc3cccc(Cl)c3)c(=O)c21`: the “% Inhibition” value is on record as -1%.
In the case of `COc1ccc(-c2cc3c(N4CCN(Cc5ccc6c(c5)OCO6)CC4)nccn3n2)cc1OC`, the “% Inhibition” value is -2%.
To `CCOC(=O)c1nc[nH]c1-n1nc(C)cc1C` belongs 7%.
As for `C[C@H]1CCCN(c2nc(-c3ccccn3)nc3ccccc23)C1`, the figure is 98%; as for `Nc1nc(Cc2ccccc2)c(Br)c(=O)[nH]1`, 5%; as for `CC1(C)Cc2nc3ccccc3c(NCc3ccccc3)c2[C@@H](O)C1`, 54%.
`CCOc1c(CNCCN(C)C)cc(Br)cc1OC`: the “% Inhibition” value is reported as 3%.
To `CC(=O)N[C@@H]1CN(Cc2nccn2Cc2ccccc2)C[C@H]1c1nccn1C` belongs 12%; to `COc1ccc2cc3n(c2c1)C[C@](C(=O)NC1CCCCCC1)(c1ccccc1)N(Cc1cccc(Br)c1)C3=O`, 10%.
To `Cc1cccc(CNC(=O)NC2CCOC2c2ccc(Cl)cc2)n1` (stereo unspecified) belongs -15%; to `CCN(CCN(C)C)C(=O)c1cccc(-c2ccc3nccc(N)c3c2)c1`, 96%; to `Oc1ccccc1CNc1cccc2cccnc12`, 97%.
As for `O=C(Cn1c(=O)n(-c2cc(F)cc(F)c2)c(=O)c2sccc21)NCc1ccc(F)cc1F`, the figure is -2%; as for `Cc1cc2ncn(CN3CC[C@@H](NC(=O)OC(C)(C)C)C3)c2cc1C`, -7%.
As to `CCC(C)(CC)[C@@](O)(C#CC[N+]1(Cc2ccccc2)CCCCC1)c1ccccc1`, the “% Inhibition” value is 22%.
For the molecule `C[C@@H](CNS(=O)(=O)c1ccco1)N(C)S(=O)(=O)c1ccco1`, the “% Inhibition” value is 4%.
Regarding `CCC(C)NCC(O)Cn1c(-c2ccccc2)c(-c2ccccc2)c2cc(C)ccc21` (stereo unspecified), the “% Inhibition” value is reported as 92%.
To `CCCN1CCN(S(=O)(=O)c2cccc3nonc23)CC1` belongs 11%; to `Cc1onc(C(=O)NCc2cnn(C)c2C)c1COc1cccc(C(F)(F)F)c1`, -4%; to `N#CC1(O)C(C2COC3(CCCCC3)O2)OC2OC3(CCCCC3)OC21` (stereo unspecified), 10%.
Consider `Cc1nc2cc3c(cc2n1CC(=O)Nc1ccc(Cl)cc1)OCCCO3`, for which the “% Inhibition” value was found to be 15%.
As for `COc1ccc2[nH]c3c(c2c1)CCN(C(=O)c1ccc(C)c(C)c1)[C@@H]3c1ccccc1OC`, the figure is 86%.
As for `Cc1ccccc1C(=O)N(Cc1cccc(F)c1)c1ccc(CC(=O)NCCN2CCCCC2)cc1`, the figure is 39%; as for `Cn1c(-c2ccc(Br)cc2)c[n+](CC(=O)c2ccc(Br)cc2)c1N`, -4%.
To `c1ccc(Oc2ccc(-c3csc4nc5ccccc5n34)cc2)cc1` belongs 5%; to `COc1cc(N2CCn3c(nc4cc(Cl)ccc43)C2)ccc1NC(=O)C1CCCCC1`, -13%; to `Cc1nc(C(=O)Nc2[nH]c(=O)ncc2F)c(-c2ccccc2)o1`, 70%.
In the case of `Cc1cc(NS(=O)(=O)c2cccs2)n(-c2ccncc2)n1`, the “% Inhibition” value was 9%.
As for `COCc1ncc(-c2noc(C3CC4CCC3C4)n2)c(N)n1` (stereo unspecified), the figure is -14%.
In the case of `COc1ccccc1C(=O)NC1=C(C)Nc2ncnn2[C@H]1c1c[nH]c2ccccc12`, the “% Inhibition” value worked out at -5%.
As for `CCN1CCN(C2CCN(c3ncc(F)c(OC)n3)CC2)CC1`, the figure is 50%; as for `Cc1noc(C)c1C(=O)NC[C@H](O)Cn1ccccc1=O`, 6%; as for `CCCN(CC(=O)N(Cc1ccccc1)Cc1ccc(C)o1)C(=O)c1ccco1`, -5%.
In the case of `Cc1ccc(S(=O)(=O)Cc2nc3cc(C)c(C)cc3[nH]c2=O)cc1`, the “% Inhibition” value is 2%.
As for `Cn1cc(NC(=O)Nc2cccc(OCC(F)F)n2)cn1`, the figure is -7%; as for `CCc1c([C@H](C)S(=O)(=O)c2ccccc2)[nH]c(=O)n1Cc1cccs1`, -7%; as for `CCC1(CC)NC(=O)N(CC(=O)Nc2cccc(CC(=O)OC)n2)C1=O`, -20%.
To `COc1ccc(CNCCC2C(C)CN(C)C(C)C2Cc2ccccc2)cc1` (stereo unspecified) belongs 66%.
To `Cc1cc(N2CCN(c3ccccn3)CC2)n2cc(-c3ccccc3)nc2n1` belongs 14%; to `Fc1ccc(COc2cccc(CNCCN3CCOCC3)c2)cc1`, -3%; to `Cc1ccc(C)c(-n2cnc(=O)n2[C@H]2CCN(C3CC3)C2=O)c1`, 51%.
Turning to `O=C(CN1CCN(Cc2ccccc2F)C1=O)NC1CCCCCCC1`, the “% Inhibition” value is given as -2%.
As for `Cc1c(N2CCC(C(=O)NC[C@H]3CCCO3)CC2)c(=O)n(CC(C)C)c(=O)n1-c1ccccc1`, the figure is 4%; as for `C[C@H](Nc1nc(N2CCCCC2)nc2ccccc12)c1ccccc1`, -6%.
As for `CC(C)c1ccc(N2C(=O)[C@H](CC(=O)N3CCN(C)CC3)N=C2O)cc1`, the figure is 9%; as for `Cc1nn(-c2ncc(C(F)(F)F)cc2Cl)c(=O)n1-c1ccc(OCc2ccccc2)cc1`, -12%; as for `O=C(N[C@@H](Cn1nccn1)c1ccccc1)c1cc(Br)ccc1Cl`, 75%.
To `COc1cc(=O)c(C(=O)N2CCCCCC2)nn1-c1ccc(F)c(F)c1` belongs 10%; to `C[C@@H]1CN(c2ccc(N)cn2)C[C@H](C)O1`, -12%.
`Cc1[nH]c2nc3ccccc3n2c(=O)c1Cc1ccccc1Cl`: the “% Inhibition” value came out at -15%.
As for `c1ccc(-c2noc(-c3ccc(NC4CCCCC4)nn3)n2)cc1`, the figure is 60%.
As for `CC1CCCC(C)N1C(=O)CN(C)c1cccc2cccnc12` (stereo unspecified), the figure is 4%; as for `O=C(COc1ccccc1)Nc1ccc2c(c1)C(O)=Nc1cccnc1O2`, 64%.
To `COc1cc(C)sc1C(=O)NCc1csc(=O)[nH]1` belongs -7%.
Turning to `Cn1c(=O)c2sc(N3CCCC3)nc2n(CC(=O)NC2CCCC2)c1=O`, the “% Inhibition” value is 4%.
As for `COc1cc(CC2CN(C(=O)c3cscn3)C2)cc(OC)c1`, the figure is 3%.
For `O=C(CN1CCCC1)N1CCCN(S(=O)(=O)c2ccccc2)[C@H]1c1ccccc1`, the “% Inhibition” value is -2%.
Consider `CCCCCn1c(NCc2cc(Cl)ccc2O)nc2ccccc21`, for which the “% Inhibition” value turned out to be 21%.
To `Cc1cc(C)cc(-n2cc(C(=O)NCCCc3ccccc3)nn2)c1` belongs 8%; to `Cc1cc(-c2ccccc2)nc2sc(-c3ccccc3)c([O-])[n+]12`, 5%.
As for `CC[C@@H](C(N)=O)N1CCN(Cc2nc(-c3cccs3)no2)CC1`, the figure is 7%; as for `CCN(CC)c1ccc(NS(=O)(=O)c2cc(S(=O)(=O)c3ccc(Cl)c(S(=O)(=O)Nc4ccc(N(CC)CC)cc4)c3)ccc2Cl)cc1`, 5%; as for `Cc1cc(Cl)ccc1S(=O)(=O)N1CCc2nnc([C@H]3CCN(C(C)C)C3)n2CC1`, 10%.
As for `Cc1nnc(-c2cnn(C)c2N)n1C[C@H]1CCCO1`, the “% Inhibition” value is 9%.
To `COC(=O)c1cc(NC(=O)N2CCO[C@H](C(=O)OC)C2)c(F)cc1F` belongs 6%.
To `CCc1c(C)nn(S(=O)(=O)c2ccc3ccccc3c2)c1O` belongs -3%; to `O=C(Nc1cc(-c2onc3c2CCCC3)cc(C(F)(F)F)c1)c1cncc(Br)c1`, 95%.
